Counter-ions that a name gives are not always drawn.
Tested on: Saccharomyces cerevisiae BY4741 SeMeCo community
Test: z-score of subpopulation abundance vs DMSO median, subpopulation auxotrophic for LM; higher = larger share of this subpopulation than in DMSO controls
Conditions: 10 µM; 24 h; SM minimal medium; subpopulation (auxotrophy): LM
Experimental: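 Fluorescent four-plasmid SeMeCo (self-establishing metabolically cooperating S. cerevisiae BY4741 community; plasmids pH-mRuby2, pL-mWasabi, pU-eCFP, pM-TagRFP657) was grown 24 h in minimal SM medium with each Selleck FDA-approved drug at 10 µM in 384-well plates. Cells were fixed and imaged by high-content confocal microscopy. For each auxotrophic subpopulation (and the prototroph), a z-score gives the deviation from the DMSO vehicle-control population median.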

| SMILES | z-score of subpopulation abundance |
| --- | --- |
| COc1ccc(C[C@H](N)C(=O)N[C@H]2[C@@H](O)[C@H](n3cnc4c(N(C)C)ncnc43)O[C@@H]2CO)cc1 [Puromycin 2HCl] | -0.47 |
| CO/N=C(\C(=O)N[C@@H]1C(=O)N2C(C(=O)OC(C)OC(C)=O)=C(COC(N)=O)CS[C@H]12)c1ccco1 (stereo not given in full) [Cefuroxime axetil] | -1.34 |
| Cc1c(-c2ccccc2)oc2c(C(=O)OCCN3CCCCC3)cccc2c1=O [Flavoxate HCl] | 0.22 |
| CCOC(=O)C1=C(C)NC(C)=C(C(=O)OC)C1c1cccc(Cl)c1Cl (stereo not given) [Felodipine] | 4.88 |
| O=C(O)CCC(=O)Nc1ccc(S(=O)(=O)Nc2nccs2)cc1 [Succinylsulfathiazole] | -0.35 |
| CN(C)CC/C=C1/c2ccccc2Sc2ccc(Cl)cc21 [Chlorprothixene] | 0.18 |
| CN[C@@H]1[C@@H](O)[C@@H](O[C@@H]2[C@@H](O)[C@H](O[C@H]3OC(CN)=CC[C@H]3N)[C@@H](N)C[C@H]2N)OC[C@]1(C)O [Sisomicin sulfate] | 1.22 |
| CC(=O)OC1CC2(C)C(CC(O)C3C4(C)CCC(O)C(C)C4CCC32C)C1=C(CCC=C(C)C)C(=O)O (stereo not given) [Fusidine] | 2.09 |
| CC(NCCC(c1ccccc1)c1ccccc1)c1ccccc1 (stereo not given) [Fendiline hydrochloride] | -0.45 |
| COc1c(N2CCNC(C)C2)c(F)cc2c(=O)c(C(=O)O)cn(C3CC3)c12 (stereo not given) [Gatifloxacin] | -0.79 |
| Cc1cccc(C)c1NC(=O)C1CCCCN1C (stereo not given) [Mepivacaine HCl] | -0.76 |
| C=CCCCCCCCCC(=O)[O-].C=CCCCCCCCCC(=O)[O-].[Zn+2] [Zinc Undecylenate] | -2.11 |
| Cn1c(=O)c2c(ncn2CC(O)CO)n(C)c1=O (stereo not given) [Dyphylline] | -0.74 |
| CC(C)COc1ccc(CNC(=O)N(Cc2ccc(F)cc2)C2CCN(C)CC2)cc1 [Pimavanserin] | -0.48 |
| CCCCCCCCCCCCCCCC[N+](C)(C)C [Cetrimonium Bromide (CTAB)] | 3.5 |
| Cc1nc(Nc2ccc(F)cc2)nc(N2CCc3ccccc3C2C)c1C (stereo not given) [Revaprazan Hydrochloride] | 0.05 |
| CCc1nc(N)nc(N)c1-c1ccc(Cl)cc1 [Pyrimethamine] | 0.19 |
| Cc1cc(C)nc(O)n1.O=C(Nc1ccc([N+](=O)[O-])cc1)Nc1ccc([N+](=O)[O-])cc1 [Nicarbazin] | -1.07 |
| CN(C)CCC=C1c2ccccc2CCc2ccccc21 [Amitriptyline HCl] | -0.17 |
| Clc1ccc(C(Cn2ccnc2)OCc2csc3c(Cl)cccc23)c(Cl)c1 (stereo not given) [Sertaconazole nitrate] | -3.39 |

| SMILES | z-score of subpopulation abundance |
| --- | --- |
| OC(c1cc(C(F)(F)F)nc2c(C(F)(F)F)cccc12)C1CCCCN1 (stereo not given) [Mefloquine HCl] | 0.3 |
| CC(C[N+](C)(C)C)OC(N)=O (stereo not given) [Bethanechol chloride] | -0.56 |
| CCc1cc(C(N)=S)ccn1 [Ethionamide] | 0.32 |
| COc1ccc2[nH]c([S+]([O-])Cc3ncc(C)c(OC)c3C)nc2c1 (stereo not given) [Omeprazole] | 0.56 |
| CN1CC(=O)N2[C@H](c3ccc4c(c3)OCO4)c3[nH]c4ccccc4c3C[C@@H]2C1=O [Tadalafil] | 3.43 |
| Cc1cccc(C)c1OCC(C)N (stereo not given) [Mexiletine HCl] | -0.69 |
| COc1nc2ccc(Br)cc2cc1[C@@H](c1ccccc1)[C@@](O)(CCN(C)C)c1cccc2ccccc12 [Bedaquiline fumarate] | 0.49 |
| CCC(C)(Oc1ccc(C2(c3ccc(OC(C)(CC)C(=O)O)cc3)CCCCC2)cc1)C(=O)O (stereo not given) [Clinofibrate] | -1.21 |
| CC(=O)OCC1=C(C(=O)O)N2C(=O)C(NC(=O)CSC(=NC(C)C)NC(C)C)C2SC1 (stereo not given) [Cefathiamidine] | -1.11 |
| CO/N=C(\C(=O)N[C@@H]1C(=O)N2C(C(=O)O)=C(COC(C)=O)CS[C@H]12)c1csc(N)n1 [Cefotaxime sodium] | 1.08 |
| Oc1c(I)cc(I)c2cccnc12 [Diiodohydroxyquinoline] | 0.38 |
| Cc1cccc(C)c1NC(=O)C1CCCCN1C (stereo not given) [Mepivacaine] | 0.4 |
| CO/N=C(\C(=O)N[C@@H]1C(=O)N2C(C(=O)O)=C(CSc3nc(=O)c(O)nn3C)CS[C@H]12)c1csc(N)n1 [Ceftriaxone Sodium Trihydrate] | -0.18 |
| C=C[C@H]1CN2CC[C@H]1C[C@H]2[C@H](O)c1ccnc2ccc(OC)cc12 [Quinine HCl Dihydrate] | -0.52 |
| CN1CC2c3ccccc3Oc3ccc(Cl)cc3C2C1 (stereo not given) [Asenapine maleate] | 0.5 |
| OC(c1ccccc1)(c1ccccc1)C12CC[N+](CCOCc3ccccc3)(CC1)CC2 [Umeclidinium bromide] | -0.42 |
| Oc1c(Cl)cc(Cl)cc1Sc1cc(Cl)cc(Cl)c1O [Bithionol] | -1.62 |
| Nc1nc(=O)[nH]cc1F [Flucytosine] | -4.29 |
| CCCN(CCc1cccs1)[C@H]1CCc2c(O)cccc2C1 [Rotigotine] | 1.22 |
| O=c1cc(-c2ccc(O)c(O)c2)oc2cc(O)cc(O)c12 [Luteolin] | 0.14 |

Reference: the supplement of paper PMC8975748
